This test has as its system Aedes aegypti neuropeptide Y-like receptor 7 (NPYLR7). As to the kind of experiment: agonists of mosquito NPYLR7 receptor, primary screen, cell-based, Aedes aegypti, calcium fluorescence, mosquito biting behavior (AID 1259423).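 Further: 0% = vehicle and 100% = reference agonist at the receptor.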 The following applies: HEK293T NPYLR7/Galpha15, GCaMP6s calcium fluorescence, at 10 µM, stronger effect = higher value.
The mark [1] stands for this setting: measured here: Max-Min RFU normalised activation.

In all, about 270,000 compounds went through this assay and about 410 (0.15%) were called active. No stated cut-off is given here; in the data, active means activation above about 40%; inactive means the rest, inconclusive results apart. The sample as a whole holds a higher share of actives than the screen did.

Turning to `CCCCN(C)C(=O)c1nn(Cc2ccc(S(=O)(=O)N(C)c3ccccc3)cc2)c2ccccc12`, the activation was 11.3% (inactive). The activation under setting [1] came out at 10%.

`CNC(C)c1nc2ccccc2c(=O)n1-c1ccc(Br)cc1` (stereo not drawn): the activation is 0.997% (inactive). Also, the activation under setting [1] was 9.08%.

For `CC(C)CN(Cc1cc(NC(=O)c2cccc(F)c2)ccc1N(C)C1CCN(C)CC1)C(=O)c1ccccc1Cl`, the activation is 1.98% (inactive). Further, under setting [1], the activation was found to be 1.76%.

With `N#[N+]c1c[nH]c2ccccc2c1=O`, the activation was -8.5% (inactive). The activation under setting [1] was -5.61%.
